In PubChem BioAssay AID1671192 (National Center for Advancing Translational Sciences (NCATS), 2021):
Records with an inconclusive call do not appear. Active and inactive are the calls of the source. The call rests on the fitted dose curve; in most records, active means well fitted curve in the direction sought with a large enough effect; inconclusive means small, poorly fitted or top-dose-only effect, or another doubt; inactive means no such curve, though single readings can be large or run the other way.

The compounds below were run against Polyunsaturated fatty acid lipoxygenase ALOX15 (Homo sapiens) (UniProt P16050) (assay: Counterscreen qHTS for inhibitors of human arachidonate 12S-lipoxygenase (ALOX12): ALOX15 Assay). Conditions: purified ALOX15 enzyme activity; series mostly up to 110 µM.
Polyunsaturated fatty acid lipoxygenase ALOX15 (Homo sapiens), sequence (P16050 whole entry, looked up): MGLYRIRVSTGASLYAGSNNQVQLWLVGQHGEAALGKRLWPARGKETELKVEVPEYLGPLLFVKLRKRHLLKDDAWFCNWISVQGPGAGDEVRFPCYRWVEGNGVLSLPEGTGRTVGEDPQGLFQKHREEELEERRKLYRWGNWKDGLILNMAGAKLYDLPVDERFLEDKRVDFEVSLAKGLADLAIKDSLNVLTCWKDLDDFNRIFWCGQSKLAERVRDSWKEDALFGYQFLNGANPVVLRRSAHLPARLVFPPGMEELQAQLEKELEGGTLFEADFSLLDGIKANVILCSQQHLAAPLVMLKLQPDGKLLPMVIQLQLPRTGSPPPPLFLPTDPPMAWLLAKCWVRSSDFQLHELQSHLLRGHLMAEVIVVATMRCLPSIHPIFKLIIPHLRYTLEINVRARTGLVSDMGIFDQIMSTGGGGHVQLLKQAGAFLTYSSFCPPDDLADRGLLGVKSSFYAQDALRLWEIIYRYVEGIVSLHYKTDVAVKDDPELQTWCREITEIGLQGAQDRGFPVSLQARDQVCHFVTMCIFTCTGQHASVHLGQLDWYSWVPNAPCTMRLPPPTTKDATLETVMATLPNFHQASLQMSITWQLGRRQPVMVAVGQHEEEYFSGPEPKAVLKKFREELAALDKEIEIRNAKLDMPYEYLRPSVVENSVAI
Method in brief: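 Purified human ALOX15 (15hLO-1) at 40 nM in 25 mM HEPES, 0.01% Triton X-100, pH 7.5, preincubated with compound 15 min at RT. Then 50 uM arachidonic acid for 30 min; hydroperoxide detected by Fe-xylenol orange as the 573/405 nm absorbance ratio.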

Row | SMILES | outcome
1 | CCCC(=O)N1Cc2ccccc2CC2(CCCN(C)C2)C1 (stereo not drawn) | inactive
2 | O=C(c1cc(C2CC2)nc2onc(C3CCCN3)c12)N1CCOCC1 (stereo not drawn) | inactive
3 | O=C(NC1CC1)c1cc(-c2ccccc2C(F)(F)F)nc2onc(C3CCNC3)c12 (stereo not drawn) | inactive
4 | C[S+](=O)([O-])N1CCC(c2nnc3n2CCNC3)CC1 | inactive
5 | COc1cccc([S+](=O)([O-])N2CCn3c(nn(-c4cccc(Cl)c4)c3=O)C2)c1 | inactive
6 | CS(=O)(=O)N1CCC2(CC1)CN(Cc1ccc(O)cc1)Cc1ccccc1O2 | inactive
7 | COc1ccc(-c2cc(C(=O)NC3CCNCC3)c3c(C4CCCN4)noc3n2)cc1 (stereo not drawn) | inactive
8 | CC(C)OCCCNc1ncnc2c1CN(C1CCNC1)C(=O)CN2C (stereo not drawn) | inactive
9 | Cn1nc(C2CCCN2)c2c(C(=O)NCc3ccc(F)cc3)cc(C3CC3)nc21 (stereo not drawn) | inactive
10 | C[S+](=O)([O-])N1CCCC(c2nnc3n2CCNC3)C1 (stereo not drawn) | inactive
11 | NCc1ccc(-c2ccccn2)cc1 | inactive
12 | CN(c1ccccc1)C1CNC1 | inactive
13 | Cc1cc(C(=O)NCc2ccc(F)cc2)c2c(C3CCNC3)noc2n1 (stereo not drawn) | inactive
14 | COc1ccccc1-c1cccc(CN)c1 | inactive
15 | O=C(O)c1cccc(-c2ccsc2)c1 | inactive
16 | CC(C)NC(=O)NC1CC2(CCN(Cc3ccc(O)cc3)CC2)c2ccccc21 (stereo not drawn) | inactive
17 | Cc1ccc(-c2ccc(C=O)cc2)cc1Cl | inactive
18 | NCCC(=O)N1Cc2ccccc2CC2(CCCCN2CC2CCNCC2)C1 (stereo not drawn) | inactive
19 | CN1CC(=O)N(C2CCCNCC2)Cc2c(NCCO)ncnc21 (stereo not drawn) | inactive

Row | SMILES | outcome
20 | Cc1cccc(N2Cc3c(NCCCOC(C)C)ncnc3N(C)CC2=O)c1 | inactive
21 | CC(C)[S+](=O)([O-])N1CCCC1c1nnc2n1CCNC2 (stereo not drawn) | inactive
22 | O=C1NCc2ccccc2CC12CCCN2Cc1ccc(Cl)s1 (stereo not drawn) | inactive
23 | CC(=O)NCCC(=O)N1Cc2ccccc2CC2(CCCCN2CC2CCNC2)C1 (stereo not drawn) | inactive
24 | CN1CC(=O)N(C2CCCNCC2)Cc2c1ncnc2N1CCCC(O)C1 (stereo not drawn) | inactive
25 | Cc1ccc(-c2ccccc2C=O)cc1Cl | inactive
26 | O=C1c2ccccc2CN1C1CCN(Cc2ccsc2)CC1 | inactive
27 | Fc1ccc(CN2CCn3c(nnc3C3CCCNC3)C2)cc1 (stereo not drawn) | inactive
28 | N#Cc1ccc(CN2CCC3(CC(c4cccc(C(F)(F)F)c4)=NO3)C2)cc1 (stereo not drawn) | inactive
29 | O=C(c1cc(C2CC2)nc2onc(C3CCCN3)c12)N1CCC(F)CC1 (stereo not drawn) | inactive
30 | NCc1ccccc1-c1cc(C(F)(F)F)ccc1Cl | inactive
31 | O=C(c1ccncc1)N1CCC(c2nnc3n2CCNC3)CC1 | inactive
32 | CCOC(=O)C1CC1CN1CCCC2(Cc3ccccc3CNC2=O)C1 (stereo not drawn) | inactive
33 | CN1CC(=O)N(C2CCCNCC2)Cc2c(NCc3cccc(Cl)c3)ncnc21 (stereo not drawn) | inactive
34 | COc1ccc(C(=O)N2CCc3nc(C4CC4)nc(-c4ccc(OC)cc4)c3C2)cc1 | inactive
35 | CCc1ccc(CN2CCCC3(Cc4ccccc4CNC3=O)C2)s1 (stereo not drawn) | inactive
36 | NCC(=O)N1Cc2ccccc2CC2(CCN(CC3CCNC3)C2)C1 (stereo not drawn) | inactive
37 | O=C1NCc2ccccc2CC12CCN(Cc1cc(O)cc(O)c1)C2 (stereo not drawn) | inactive
38 | NCc1cccc(-c2cc(C(F)(F)F)ccc2Cl)c1 | inactive
